Drawing on PubChem BioAssay AID624483 (NMMLSC, 2012), this text covers fluorescence intensity for 56 compounds.

The whole screen tested about 360,000 compounds, of which about 11,000 (3.1%) were called active. Roughly 2% stayed inconclusive and do not appear here. Cut-off read from the data, not from the text of the source: active = fluorescence intensity above about 16000; inconclusive = no clear call, values can overlap the other calls; inactive = below that. The full list was thinned out, with actives kept by preference.

This assay can be described thus: counter-screen for toxin protease inhibitors: compound fluorescence, primary screen, artefact control for toxin protease inhibitor project, biochemical, multiplex microsphere, HTS (AID 624483). Conditions: compound autofluorescence counterscreen, microsphere flow cytometry; hits give high values.
Regarding `Cc1noc(C)c1C(=O)N1CCC1(C)C(=O)NS(=O)(=O)c1ccc(C#N)cc1` (stereo unspecified), the fluorescence intensity is 3990 (inactive).

`CS(=O)(=O)C1=NN2C(=N)/C(=C\c3ccc(OCCOc4ccccc4)cc3)C(=O)N=C2S1`: the fluorescence intensity was 3680 (inactive).

For `COc1ccc(NC(=O)C2Cc3c(-c4ccc5c(c4)OCO5)ccnc3O2)cn1` (stereo unspecified), the fluorescence intensity is 2850 (inactive).

Turning to `Cc1ccc(Cc2c(-c3ccc(Cl)cc3)nc3c4ccccc4ccn23)cc1`, the fluorescence intensity was 4990 (inactive).

Take `COC(=O)[C@@]1(Cc2ccc(F)cc2)[C@H]2c3cc(C(=O)N4CCCC4)n(Cc4ccc(OC(F)(F)F)cc4)c3C[C@H]2CN1C(=O)c1ccccc1`: the fluorescence intensity was 4360 (inactive).

On to `O=C1/C(=C/c2ccc3c(c2)OCO3)Oc2cc(OCC(=O)N3CC(O)C[C@H]3C(=O)O)ccc21` (stereo partly specified), for which the fluorescence intensity is 5670 (inactive).

As for `Cc1ccc(OCCCC(=O)Nc2ccc(N3CCOCC3)cc2)cc1`, the fluorescence intensity is 2550 (inactive).

Take `CCNC(=O)C1CCCN(C(=O)c2cc(F)ccc2C)CC1` (stereo unspecified): the fluorescence intensity is 3900 (inactive).

As for `Cc1cc(NC(=O)CSCC(=O)NC(C)c2ccccc2)no1` (stereo unspecified), the fluorescence intensity was 5020 (inactive).

With `Cc1cc(Nc2ccc(C(=O)N3CCCCC3)cc2)c2cccc(C)c2n1`, the fluorescence intensity is 3660 (inactive).

In the case of `Cc1ccc(-n2nc3cc(C)c(NC(=O)c4cccnc4)cc3n2)cc1`, the fluorescence intensity was 3240 (inactive).

In the case of `CCN(CC)C(=O)C1CCCN(Cc2cccc(Cl)c2)C1` (stereo unspecified), the fluorescence intensity is 2940 (inactive).

`Fc1ccc(N2CCN(Cc3ccc4c(c3)OCO4)CC2)cc1`: the fluorescence intensity was 22800 (active).

`COc1ccc(C2C(C#N)=C(N)Oc3n[nH]c(C)c32)cc1CN1CCN(c2ccc(F)cc2)CC1` (stereo unspecified): the fluorescence intensity was 24200 (active).

For `Cc1ccc2c(C)c(C(=O)N(C)Cc3ccncn3)oc2c1C`, the fluorescence intensity was 5730 (inactive).

`CCCNC(=O)C1(C)CCN(Cc2csc(-c3ccc(Cl)cc3)n2)C1` (stereo unspecified): the fluorescence intensity was 3720 (inactive).

As for `CCSc1nc(-c2ccc(OC)cc2)cc(-c2ccc(OC)cc2)c1C#N`, the fluorescence intensity was 9530 (inactive).

Regarding `O=C(NNS(=O)(=O)c1ccc(Cl)cc1)C1CCN(Cc2ccccc2)CC1`, the fluorescence intensity is 9590 (inactive).

As for `CCCOc1ccc(-c2nc(N)n[nH]2)cc1`, the fluorescence intensity is 16700 (active).

In the case of `COc1ccc(CN2CCC(C)(Oc3cccc(F)c3)C2)c2ccccc12` (stereo unspecified), the fluorescence intensity is 3240 (inactive).

Consider `CCCNC(=O)C1(C)CCN(C(=O)c2ccccc2OC(F)(F)F)C1` (stereo unspecified), for which the fluorescence intensity is 3700 (inactive).

Consider `CC(C)COP(=O)(c1ccc(N(C)C)cc1)C(Nc1ccccc1)c1cccnc1` (stereo unspecified), for which the fluorescence intensity was 2300 (inactive).

For the compound `N/C(=N\OC(=O)CCC1CCCCC1)c1ccccn1`, the fluorescence intensity was 16300 (active).

Consider `O=C(CSc1nc2cccc(F)c2c(=O)n1-c1ccccc1)Nc1ccc2c(c1)CCC2`, for which the fluorescence intensity was 4620 (inactive).

With `Cc1ccc(S(=O)(=O)NC(C)C(=O)Nc2ccccc2C(=O)N2CCCC2)cc1` (stereo unspecified), the fluorescence intensity was 3260 (inactive).

On to `Cc1ccc(S(=O)(=O)N2CCN(C)CC2)cc1C(=O)NC1CCCCC1`, for which the fluorescence intensity is 4410 (inactive).

In the case of `CCc1nc2ccc(C(=O)NCc3ccc(OC)cc3)cn2c1N(CC)Cc1cccc(Br)c1`, the fluorescence intensity was 4320 (inactive).

For the compound `O=C(NCc1cccnc1)c1cc(C2CCCN(C(=O)CCCc3ccccc3)C2)on1` (stereo unspecified), the fluorescence intensity was 3480 (inactive).

Consider `O=C(CCC(=O)NNc1nc2ccccc2c2nc(-c3ccccc3)nn12)NCCCN1CCCC1=O`, for which the fluorescence intensity was 2420 (inactive).

Turning to `COc1ccc(CCN2C(=O)c3[nH]nc(-c4ccccc4O)c3C2c2ccc(C)cc2)cc1OC` (stereo unspecified), the fluorescence intensity is 17800 (active).

For `Nc1ccccc1SCc1cc([N+](=O)[O-])cc2c1OCOC2`, the fluorescence intensity was 22000 (active).

As to `COc1cccc(NC(=O)N2CCC(NC(=O)C(Cc3cccc(C)c3)NC(C)=O)CC2)c1` (stereo unspecified), the fluorescence intensity is 3850 (inactive).

On to `COCCCNC(=S)NCCNc1nc2cc(C)c(C)cc2cc1C#N`, for which the fluorescence intensity is 4720 (inactive).

Take `O=C(c1cc(C2CCCCN2S(=O)(=O)c2ccccc2)on1)N1CCOCC1` (stereo unspecified): the fluorescence intensity is 3020 (inactive).

With `O=C(NCc1cccnc1)c1cc(C2CCCCN2C(=O)CCc2ccccc2)on1` (stereo unspecified), the fluorescence intensity is 3910 (inactive).

For `COc1ccc(C)cc1S(=O)(=O)NC1CCCCC1`, the fluorescence intensity is 20200 (active).

Consider `Cc1ccc(NC(=O)CCNS(=O)(=O)c2ccc3c(c2)oc(=O)n3C)cc1C`, for which the fluorescence intensity was 22000 (active).

Consider `CCc1cccc2c(=O)c(C(=O)NCCCOC)c[nH]c12`, for which the fluorescence intensity was 4150 (inactive).

Take `CC(C)(C)NS(=O)(=O)c1ccc(NC(=O)C2CCCO2)cc1` (stereo unspecified): the fluorescence intensity is 3950 (inactive).

Regarding `O=C(CCc1ccc(S(=O)(=O)N2CCOCC2)cc1)Nc1ccc2ccccc2c1`, the fluorescence intensity was 21400 (active).

As for `COc1ccc(NC(=O)CCC(=O)Nc2nnc(C3CCCCC3)s2)cc1`, the fluorescence intensity was 5270 (inactive).

Turning to `Cc1csc(SCC(=O)Nc2ccc(C)c(S(=O)(=O)N(C)C)c2)n1`, the fluorescence intensity is 3940 (inactive).

Regarding `CC(Oc1ccc(Cl)cc1Cl)C(=O)/C=C/N(C)C` (stereo unspecified), the fluorescence intensity is 18300 (active).

As to `O=C1OCCOC2CCCc3oc(-c4ccccc4)c1c32` (stereo unspecified), the fluorescence intensity was 5740 (inactive).

`CCN(CC)C(=O)c1sc2nc(-c3ccccc3)ccc2c1N`: the fluorescence intensity was 4300 (inactive).

As to `CCCCc1ccc(S(=O)(=O)NC(=O)C2(C)CCN2C(=O)c2c(C)noc2C)cc1` (stereo unspecified), the fluorescence intensity was 2860 (inactive).

As to `COCCn1c(SCC(=O)Nc2cc(Cl)ccc2OC)nc2c(c1=O)SC(C)C2` (stereo unspecified), the fluorescence intensity is 4110 (inactive).

In the case of `CCOC(=O)Nc1ccc2c(c1)N(C(=O)CN1CCN3CCCC3C1)c1ccccc1CC2` (stereo unspecified), the fluorescence intensity is 18500 (active).

Consider `Nc1c(-c2ccccc2)nnn1Cc1ccccc1`, for which the fluorescence intensity is 5560 (inactive).

As for `O=S1(=O)CC(N2CCC(Cc3ccccc3)CC2)CN1Cc1ccccc1` (stereo unspecified), the fluorescence intensity was 6300 (inactive).

For the compound `CCOc1ccc(-n2c(O)c(/C=N/Nc3nc(C)cc(C)n3)c3ccccc3c2=O)cc1`, the fluorescence intensity was 4560 (inactive).

In the case of `COCCCNC(=O)CNC(=S)N(Cc1cc(OC)c(OC)c(OC)c1)C1CCCC1`, the fluorescence intensity is 2570 (inactive).

With `CCCCn1c(SCC(=O)N2CCOCC2)nc2c1c(=O)n(C)c(=O)n2C`, the fluorescence intensity was 5590 (inactive).

Regarding `CNN/C(N=Cc1ccc([N+](=O)[O-])s1)=N\S(=O)(=O)c1cc(C)c(Cl)cc1SCc1ccccc1`, the fluorescence intensity was 3540 (inactive).

On to `O=C(CNS(=O)(=O)c1ccccc1)N1CCN(C(=O)c2ccco2)CC1`, for which the fluorescence intensity is 5790 (inactive).

As for `O=C(Cc1ccc(Cl)cc1)NCc1nc(-c2ccccc2)no1`, the fluorescence intensity was 3500 (inactive).
